The record followed here is PubChem BioAssay AID2315 (National Center for Advancing Translational Sciences (NCATS), 2010).

SMILES strings stand for the structures. Among all 290,000 compounds or so, about 27,000 (9.3%) were called active. What follows is part of a selection rich in actives, with near analogues and random picks from the rest. Unmarked numbers belong to inactive results. No stated cut-off is given here; in the data, active means inhibition mostly above about 28% (no sharp cut-off); inactive means mostly below about 43%.

The nature of the experiment: A qHTS for Small Molecule Inhibitors of Shiga Toxin. Further: 0% is about no effect. To be noted: Vero cells, Shiga toxin protein synthesis inhibition reporter; at 38.7 µM, stronger effect = higher value. Background: qHTS replaces the single test concentration by a dilution series.
Usually inhibition stands for the change of the read-out against control, counted positive when it falls. For the molecule `CCN(c1ccccc1)S(=O)(=O)c1ccc(NC(=O)C(C)(C)C)cc1`, the inhibition is 3.09%.
With `COc1cccc(C(O)c2nc3ccccc3n2C)c1` (stereo not drawn) the figure was -5.57%; with `CCCSc1nc2sc3c(c2c(=O)n1-c1ccc(OC)cc1)CCN(C)C3`, -19%; with `COc1ccc2[nH]c(=O)c(-c3noc(-c4ccc(F)cc4)n3)cc2c1`, 69.3% (active).
In the case of `Clc1ccc(-c2csc(-c3ccncc3)n2)cc1` it was 78.2% (active).
In the case of `COc1ccc(S(=O)(=O)Nc2c(C)n(C)n(-c3ccccc3)c2=O)cc1` it was 1.34%.
For `CCc1ccc(CNC(=O)C2CC(=O)N(CCc3ccc(C)cc3)C2)cc1` (stereo not drawn), the inhibition was -9.66%.
For the molecule `O=C(Cc1nc2ccccc2[nH]c1=O)c1ccc(Cl)cc1`, the inhibition was 66.3% (active).
In the case of `Cc1cccc(C(=O)Nc2ccc(C(=O)N/N=C/c3cccc(C)n3)cc2)c1` it was 3.17%.
As to `O=C(NCc1cccnc1)Nc1ccccc1F`, the inhibition is 19.6%.
Take `Cc1cnc(NC(=O)c2ccccn2)s1`: the inhibition was 11.7%.
In the case of `CCC(C(=O)NC1CCCC1)N(C(=O)Cn1nnc(-c2ccc(C)o2)n1)c1ccc(OC)c(OC)c1` (stereo not drawn), the inhibition was -7.44%.
On to `CC(NC(=O)c1cc(=O)[nH]c2ccccc12)c1ccc(F)cc1F` (stereo not drawn), for which the inhibition is 9.23%.
In the case of `O=C(Nc1cccc2ccccc12)N1CCC2(CC1)OCCO2` it was 54.5% (active).
As for `CC(C(=O)NC1CCS(=O)(=O)C1)N1C(=O)/C(=C/c2ccc(Cl)cc2)SC1=S` (stereo not drawn), the inhibition is -2.44%.
In the case of `CCOc1ccc(/C=C2\SC(=S)N(NC(=O)c3ccncc3)C2=O)cc1OC` it was -10.1%.
With `COc1ccc2nc(Nc3nc4cc5c(cc4s3)OCCO5)sc2c1` the figure was 46.4% (active).
In the case of `CC(=O)c1ccc(N2CCN(C(=O)C3CCN(S(=O)(=O)c4ccc5c(c4)CC(C)N5C(=O)C4CC4)CC3)CC2)cc1` (stereo not drawn) it was 22.9%; in that of `O=C(CSc1nnc(-c2ccco2)n1CC1CCCO1)c1ccccc1` (stereo not drawn), 21.9%.
In the case of `COc1cccc(NC(=O)NCCN2CCCCC2)c1`, the inhibition was 17.6%.
Regarding `Cc1ccc(OCC(=O)Nc2ccc(C(=O)O)cc2NC(=O)COc2ccc(C)c(C)c2)cc1C`, the inhibition is -6.8%.
`COCC1CCCN(C(=O)c2ccc3oc(C(C)C)nc3c2)C1` (stereo not drawn): the inhibition is 13.8%.
For `COc1ccc(C)cc1-n1nnnc1SCC(=O)c1cc(C)n(Cc2ccco2)c1C`, the inhibition is -3.11%.
For the molecule `CCOc1cc(CN2CCCC(CO)(Cc3ccc(F)cc3F)C2)ccc1OC` (stereo not drawn), the inhibition was 1.36%.
Take `Cc1ccc(C(=O)OCC(=O)NC(=O)Cc2ccccc2)c(O)c1`: the inhibition is -0.702%.
In the case of `C/C(=N\Nc1nc(Nc2ccccc2)nc(N2CCOCC2)n1)c1cccs1` it was -5.79%.
On to `COc1cccc(-c2nc(S(=O)(=O)c3ccccc3)c(N3CCOCC3)o2)c1`, for which the inhibition was 20.2%.
In the case of `CCn1c(SCC(=O)Nc2ccc3c(c2)OCCO3)nnc1-c1ccncc1` it was 24.3%; in that of `CCC(=O)N1CCc2cc(S(=O)(=O)CCC(=O)N3CCN(c4ccccc4F)CC3)ccc21`, 0.463%.
With `COc1ccc(OCC(O)CN(C)C(=O)C(C)Oc2ccccc2)cc1` (stereo not drawn) the figure was -1.44%; with `O=C(CCl)N(Cc1cccc([N+](=O)[O-])c1)c1cccc(Cl)c1`, -27.9%; with `COc1ccc(C(=O)NNC(=O)c2cnccn2)cc1[N+](=O)[O-]`, -6.53%.
With `C=C(C)CNC(=S)Nc1ccc(S(=O)(=O)Nc2cnc3ccccc3n2)cc1`, the inhibition is 6.75%.
Regarding `Cc1c(N=Nc2ccc(N(C)C)cc2)c(=O)n(-c2ccccc2)n1C`, the inhibition was 55.4% (active).
As to `O=C(NCCCn1ccnc1)c1ccccc1F`, the inhibition is -3%.
For the molecule `COc1ccc(CCNC(=O)C(=O)NCC2OCCN2S(=O)(=O)c2ccc(F)cc2)cc1OC` (stereo not drawn), the inhibition is 2.97%.
`O=C(NCCOc1cccnc1)c1ccc(OC2CCN(Cc3ccccn3)CC2)cc1`: the inhibition was -23.8%.
With `O=C(O)CCCN1C(=O)C2C3c4ccccc4C(c4ccccc43)[C@@H]2C1=O` (stereo partly drawn) the figure was -10.8%; with `Nc1cccc2c1C(=O)N(Cc1nnc(-c3ccccc3Br)o1)C2=O`, 18.9%; with `Cc1ccc(Nc2nnc(SCc3ccccc3)s2)cc1`, 78.2% (active).
In the case of `CC(CCc1ccccc1)NC(=O)COC(=O)c1ccc(F)cc1` (stereo not drawn) it was -4.73%; in that of `COc1ccc2oc(=O)c(C(=O)N3CCCC3)cc2c1`, -3.3%.
In the case of `CN1C(=O)C(CC(=O)Nc2ccccc2)S/C1=N/c1nccs1` (stereo not drawn) it was -5.12%; in that of `C/C(=N\NC(=O)CNc1cccc2ccccc12)c1ccc(Br)s1`, -8.07%; in that of `O=C(c1cn2ccccc2n1)N1CCc2c([nH]c3ccccc23)C1c1ccccn1` (stereo not drawn), 13.1%.
Consider `Cc1nn(Cc2ccccc2)c(C)c1NS(=O)(=O)c1ccccc1`, for which the inhibition was -5.63%.
With `COc1ccc(N(Cc2cc3cc(OC)ccc3[nH]c2=O)S(C)(=O)=O)cc1` the figure was -19.8%.
For the molecule `O=C(c1ccccc1)c1ccc(OCC(O)CN2CCCC2)cc1` (stereo not drawn), the inhibition was 2.19%.
For the molecule `O=C1NC(c2ccncc2)Nc2sc3c(c21)CCCC3` (stereo not drawn), the inhibition is 64.1% (active).
In the case of `COCCCn1c(SCC(=O)NC2CCCC2)nnc1-c1ccccc1` it was -6.72%.
Regarding `C/C(CC(=O)NCc1ccc(Cl)cc1)=N\NC(=O)COc1ccc(C)cc1Br`, the inhibition was 2.05%.
With `Cn1nnc(NC(=O)CSc2ncn[nH]2)n1` the figure was -18.1%; with `COC(=O)c1cn(C(=O)c2ccc(Cl)cc2)c2ccccc12`, 10.5%; with `O=C(Nc1ccc(F)cc1)C(=O)c1cn(CC(=O)N2CCOCC2)c2ccccc12`, 15.3%.
On to `O=C(CSc1ccc(-c2ccco2)nn1)Nc1cccc(F)c1`, for which the inhibition was 38.8%.
As to `O=C(O)c1cccc(N=NN2CCCCCC2)c1`, the inhibition is 139% (active).
`Cc1cccc(-n2cnc(C(=O)NNC(=S)Nc3ccccc3)c2)n1`: the inhibition was -10.7%.
With `CC(C)Nc1ccc(-n2nc3ccccc3[n+]2[O-])cc1` the figure was 38.2% (active); with `CC(Sc1nc2cc(Cl)ccc2s1)C(=O)Nc1ccc2c(c1)OCO2` (stereo not drawn), 0% (active); with `COc1ccc(C(=O)NC(=S)Nc2ccc(Cl)cn2)cc1OC`, 4.19%.
In the case of `C=CCN(C(=O)Cn1ncc2c1-c1cc(C)ccc1OC2)c1ccccc1` it was -10.9%; in that of `CC(=O)c1ccc(OCC(O)CN2CCN(S(=O)(=O)c3cccc(Br)c3)CC2)cc1` (stereo not drawn), -10%; in that of `Cn1c(COc2ccc(Cl)cc2)nc2ccccc2c1=O`, 46% (active).
